KCNH2 3.1 inh: blocks the human KCNH2 3.1 channel isoform; U2OS KCNH2 3.1, thallium flux FluxOr; active compounds read low; activity change, % (tested at about 1.8 µM); 340,000 tested, 0.95% active; AID 720553;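 active = maximum activity change below -70%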;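 also: thallium influx rate constant from kinetic fluorescence after stimulation buffer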
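We transduce U2OS cells with the mutant 3.1 virus, culture them overnight, load FluxOr with Red40 quencher for 45 min, then add stimulation buffer and read kinetically for 2 min to derive a normalized rate constant.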
TRHR enhancer: allosteric enhancers of human TRH receptor; P34981; TRHR cells, fluo-8 calcium fluorescence, EC20 TRH enhancement; enhancement, % at 2 µM; 360,000 tested, 0.66% active; in the data active = enhancement above about 30%
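Enhancer read-out: after compound pinning and an initial kinetic agonist-mode read, an EC20 of TRH (10 nM final) was injected and fluo-8 calcium signal (Ex 480/Em 530) followed at 1 s/cycle for 100 cycles in TRHR-expressing cells.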
TRPML1 inh: inhibitors of human TRPML1 channel; TRPML1-inducible cells, Ca2+ dye fluorescence, FDSS; active compounds read low; inhibition of EC80 agonist-evoked calcium signal; activity change, negative = inhibition, % (test concentration not listed); 390,000 tested, 0.02% active; in the data active = activity change below about -50%;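 also: stimulus is agonist 54-4 at its EC80 concentration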
Target sequence (Q9GZU1 whole entry, looked up): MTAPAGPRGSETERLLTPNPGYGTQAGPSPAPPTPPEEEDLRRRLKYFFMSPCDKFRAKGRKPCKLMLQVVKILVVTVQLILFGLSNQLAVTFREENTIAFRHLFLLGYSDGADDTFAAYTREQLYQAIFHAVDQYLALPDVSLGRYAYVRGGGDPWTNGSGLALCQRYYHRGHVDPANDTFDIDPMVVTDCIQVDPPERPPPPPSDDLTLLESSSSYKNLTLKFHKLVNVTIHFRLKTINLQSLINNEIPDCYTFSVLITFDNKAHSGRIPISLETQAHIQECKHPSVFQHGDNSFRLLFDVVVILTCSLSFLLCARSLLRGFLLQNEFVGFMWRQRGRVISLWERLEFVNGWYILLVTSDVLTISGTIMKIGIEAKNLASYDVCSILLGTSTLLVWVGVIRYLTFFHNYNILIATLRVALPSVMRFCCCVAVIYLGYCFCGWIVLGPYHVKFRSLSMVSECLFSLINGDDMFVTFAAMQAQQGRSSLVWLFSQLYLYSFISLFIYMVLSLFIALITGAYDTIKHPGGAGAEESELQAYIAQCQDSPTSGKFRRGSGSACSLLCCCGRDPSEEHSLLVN
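TRPML1-DL cells, Tet-induced overnight (~16 h, 37 °C) at 1,500 cells/well, were loaded with Ca8 no-wash dye plus quencher for 45-90 min at room temperature. Compounds were pinned during FDSS kinetic reading; agonist 54-4 at EC80 (4 uM final) then added.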
TRPML1 agonist: activates the human TRPML1 channel. Q9GZU1. TRPML1-expressing cells, Ca2+ dye fluorescence, FDSS. activation, % (test concentration not listed). 410,000 tested, 0.12% active. AID 624414; in the data active = activation above about 50%
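Calcium fluorescence on an FDSS kinetic reader gave the read-out. Tet-induced TRPML1-DL cells were plated overnight, dye-loaded (Ca8 with quencher, 45-90 min, room temperature, dark), then read 110 s after compound addition, and again 110 s after 4uM final 54-4 (EC80).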
hERG WT inh: KCNH2 (human, wildtype) channel inhibition. U2OS, BacMam KCNH2, thallium flux FluxOr; active compounds read low. activity change, % at 1.84 µM. 340,000 tested, 0.37% active;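 active = maximum activity change below -70%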
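U2OS cells were transduced with wild-type KCNH2 virus (2.03 x 10^8 / mL) for 4 h at room temperature, then cultured overnight at 37 C. Thallium flux was read with FluxOr dye. Rate constants were normalized to DMSO controls.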
TRHR ag: activates the human TRH receptor | P34981 | TRHR cells, calcium flux fluo-8, FDSS agonist mode | activation, % at 2 µM | 360,000 tested, 0.18% active; in the data active = activation above about 30%
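Fluo-8-loaded TRHR cells; 10 s baseline, compound added, kinetic Ca2+ fluorescence read 1/s, agonist mode.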
Hits are given with their value; i = inactive; nt = no result given; ! = a repeat was not active. Sampled rows, rich in hits. Any-hit rate of the full collection: about 1.7%.

SMILES | KCNH2 3.1 inh | TRHR enhancer | TRPML1 inh | TRPML1 agonist | hERG WT inh | TRHR ag
N#CC(C#N)=C1C=CC=CN1/C(=C\c1ccco1)C(=O)c1ccc(-c2ccccc2)cc1 | -84.6 | i | i | i | i | i
S=c1[nH]c(-c2ccccc2)cn1/N=C/c1cccc2ccccc12 | i | 34 | i | i | i | i
Cc1ccc(CN2CCN(CCCc3ccccc3)CC2CCO)cc1 (centres undefined) | -75.4 | i | i | i | i | i
COc1ccc([N+](=O)[O-])cc1C(=O)C(=O)c1ccccc1 | i | 33 | i | i | i | i
COc1cc(OC)c(N(C)C(=O)CCNC(=O)Cn2cnc3ccccc3c2=O)cc1Cl | i | 30! | i | i | i | i
O=C(O)c1ccc(-c2ccc(/C=N/Nc3ccc([N+](=O)[O-])cc3)o2)cc1 | i | 36 | nt | nt | i | 123
COc1ccc(C)cc1NC(=O)NCc1ccc2c(c1)CCN2C(=O)c1ccccc1 | nt | i | i | i | nt | i
Cc1ccc(C(=O)NC2CCN(CC(=O)Nc3ccccc3Cl)CC2)cc1 | i | i | i | i | i | i
COc1ccc(-c2nc(CSCC(=O)NC3CCN(Cc4ccccc4)CC3)c(C)o2)cc1OC | i | i | i | i | i | i
COc1cc2cc(CCOC(=O)c3ccco3)oc(=O)c2cc1OC | i | i | i | i | i | i
CCOc1ccc(C2CC(c3ccc(OC)cc3)n3ncnc3N2)cc1 (centres undefined) | i | i | i | i | i | i
O=C(NC1CC2CCCC(C1)N2S(=O)(=O)c1ccccc1)c1ccccc1 (centres undefined) | i | i | i | i | i | i
COc1cccc(CNCCSc2nnnn2C)c1OCc1ccc(Cl)cc1 | nt | i | i | i | nt | i
CCCCN(C(=O)c1ccc(-c2ccc(Cl)cc2)o1)c1c(N)n(CCCC)c(=O)[nH]c1=O | i | i | i | i | -202 | i
COc1cccc(Nc2nnc(SCC(=O)Nc3sccc3C(N)=O)s2)c1 | -97.2 | i | i | i | i | i
CCOc1ccccc1CN1CCN(Cc2[nH]c3ccccc3c2C)CC1CCO (centres undefined) | -74 | i | i | i | i | i
CCCN1CC(=O)N2C(c3cccc(OC)c3OC)c3[nH]c4ccccc4c3C[C@H]2C1=O (some centres undefined) | i | i | i | i | i | i
CCOCCCN(C)C1CCN(C(=O)c2oc3ccccc3c2NC(=O)c2cccc([N+](=O)[O-])c2)CC1 | -107 | i | i | i | -79 | i
COc1ccc2c(c1)sc(N)[n+]2Cc1cc(C)cc2cccnc12 | -77 | i | i | i | i | i
COc1cccc(NC(=O)CN(C)S(=O)(=O)/C=C/c2ccccc2)c1 | i | i | i | i | i | i
CCN1/C(=C\c2ccc3cc(C)ccc3[n+]2CC)Sc2cc(C)c(C)cc21 | i | i | i | i | -126 | i
COC(=O)c1cc2c(=O)c3ccccc3oc2nc1C | i | i | i | i | i | i
CN1CCN(c2ccc([N+](=O)[O-])cc2S(=O)(=O)N2CCOCC2)CC1 | i | i | i | i | i | i
COc1ccc(-c2c(-c3cc(OC)cc(OC)c3)n(C)c3ccc(-c4cnc(N)nc4)cc23)cc1 | i | nt | i | i | i | nt
CCn1ccnc1CN1CCC(n2nccc2NC(=O)c2ccccc2OC)CC1 | i | i | i | i | i | i
SMILES | KCNH2 3.1 inh | TRHR enhancer | TRPML1 inh | TRPML1 agonist | hERG WT inh | TRHR ag
CCCCN(C)CCNC(=O)Cn1ncc2c3ccccc3n(CCC)c2c1=O | nt | 31 | i | i | nt | i
CCc1ccc(NC(=O)C/C(C)=N/NC(=O)COc2ccc(C)cc2Br)cc1 | i | i | i | i | i | i
O=C(COC(=O)C1CCN(c2ccc(C(F)(F)F)cn2)CC1)Nc1ncc(Cl)cc1Cl | -71 | i | i | i | i | i
COc1ccccc1C(=O)Nc1ccnn1C1CCN(C/C=C/c2ccccc2)CC1 | -107 | i | i | i | -121 | i
COc1ccc(S(=O)(=O)N2CCN(Cc3ccccc3)CC2)cc1OC | i | 35 | i | i | i | i
COCC1CCN(Cc2nc(-c3ccc4c(c3)OCO4)no2)C1 (centres undefined) | i | i | i | i | i | i
CCOCCCN(C)C1CCN(C(=O)c2oc3ccccc3c2NC(=O)Cc2ccc(F)cc2)CC1 | -83 | i | i | i | -107 | i
OC(COCc1cccs1)CN1CCN(c2ccccc2Cl)CC1 (centres undefined) | -83 | i | i | i | i | i
NS(=O)(=O)c1ccc(CCNC(=O)c2ccccc2-c2ccccc2)cc1 | i | i | i | i | i | i
O=C([O-])c1cc(-c2ccccc2)cc(-c2ccccc2)[n+]1Cc1ccccc1 | nt | i | nt | nt | nt | i
CC(=O)Nc1ccc(NC(=O)c2cc([N+](=O)[O-])cc([N+](=O)[O-])c2)cc1 | i | 38 | i | i | i | i
CCCCC(CC(O)COCC(C)C)C(=O)NN (centres undefined) | i | i | i | i | i | i
CCOc1ccc(C(=O)OCC(=O)N2CCCC2)cc1 | i | i | i | i | i | i
CCn1c(=O)cc(SCC(=O)NCc2ccccn2)c2ccccc21 | -184 | i | i | i | i | i
Cc1ccccc1-n1cnnc1SCC(=O)N1CCN(c2ccccc2)CC1 | i | i | i | i | i | i
S=C(NCc1ccco1)N1CCN(c2nc(-c3ccc(Cl)cc3)cs2)CC1 | i | i | i | i | i | i
CCOC(=O)C1CCN(C(=O)c2ccccc2N(C)S(C)(=O)=O)CC1 | -90.8 | i | i | i | i | i
Cc1cc(C)c(CN2CCN(CCCn3ccc(NC(=O)OCc4ccccc4)nc3=O)CC2)c(C)c1 | -82 | nt | i | i | i | nt
Cc1ccc(S(=O)(=O)Nc2ccccc2CNc2ccc(Br)cn2)cc1 | i | i | i | i | i | i
COc1cc(NC(=O)CN(C)S(=O)(=O)c2ccc3c(c2)CCCC(=O)N3)cc(OC)c1OC | nt | i | i | i | nt | i
O=C(/C=C/c1ccc(Cl)cc1Cl)N1CCN(c2ccc([N+](=O)[O-])c(N3CCOCC3)c2)CC1 | i | i | i | i | i | i
Cc1cc(C)nc(NS(=O)(=O)c2ccc(NS(=O)(=O)c3ccccc3)cc2)n1 | i | i | i | i | i | i
Cc1cccc(Cn2c(CNS(=O)(=O)c3ccc4c(c3)CCCC4)nc3cccnc32)c1 | nt | i | i | i | nt | i
Cc1ccc(C)c(N2CCN(CCCNC(=O)Cn3cccc3C(=O)c3ccccc3C)CC2)c1 | -84 | i | i | i | -75 | i
Cc1ccccc1NC(=O)CCn1nc(-c2ccc(Cl)cc2)c2ccccc2c1=O | nt | 37 | i | i | nt | i
SMILES | KCNH2 3.1 inh | TRHR enhancer | TRPML1 inh | TRPML1 agonist | hERG WT inh | TRHR ag
O=C(c1cc(COc2c(F)cccc2F)on1)N1CCN(C2CCCCC2)CC1 | -81.2 | i | i | i | i | i
Cc1cccnc1NC(=O)CCNS(=O)(=O)c1ccc2c(c1)c(=O)n(C)c(=O)n2C | i | 35 | i | i | i | i
Cc1c(Br)cc(F)c([S+](=O)([O-])N2CCN([S+](=O)([O-])c3ccc4c(c3)OCCO4)CC2)c1F | nt | i | nt | nt | nt | i
O=C1NC(=S)SC1=Cc1cccs1 | i | nt | i | i | i | nt
O=C(NC1CCCC1)C(c1ccsc1)N(C(=O)Cc1cccs1)c1ccc(F)cc1 (centres undefined) | -76 | i | i | i | i | i
O=C(COC(=O)c1ccco1)Nc1cccc(S(=O)(=O)N2CCOCC2)c1 | i | nt | i | i | i | nt
CCN1CCN(c2ccc(S(=O)(=O)N3CCOCC3)cc2NC(=O)/C=C/c2ccc([N+](=O)[O-])cc2)CC1 | -75 | i | i | i | i | i
CCCOc1ccc(C(=O)N2CCN(c3ccc(NC(=O)CC)cc3Cl)CC2)cc1 | -86 | i | i | i | i | i
